# Laboratory results as given in publication PMC12820563, “FoxP3 forms a head-to-head dimer in vivo and stabilizes its multimerization on adjacent microsatellites”.
# The full ranking holds about 16,000 sequences; the median of “rpm ratio (pull-down/input)” is about 0.5, and the highest 2% start at about 5.5. The list comes from a sample in which the highest values are over-represented; it also holds similar and randomly drawn sequences.
# Biological target: T1, MBP-FoxP3dN (Mus musculus, UniProt Q99JB6 188-423)
# T1 sequence: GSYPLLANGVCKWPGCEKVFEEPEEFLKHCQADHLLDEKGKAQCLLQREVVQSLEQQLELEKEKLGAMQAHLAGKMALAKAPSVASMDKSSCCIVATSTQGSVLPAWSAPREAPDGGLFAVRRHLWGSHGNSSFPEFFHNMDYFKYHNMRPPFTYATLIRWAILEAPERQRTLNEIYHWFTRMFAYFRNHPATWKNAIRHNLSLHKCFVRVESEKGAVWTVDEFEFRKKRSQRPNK
# Experiment: PD-seq (MBP pull-down with sequencing); 20 mM Tris-HCl pH 7.5, 100 mM NaCl, 1.5 mM MgCl2, 0.4 uM protein, 0.1 uM dsDNA library, 30 min, room temperature, amylose pull-down; high values mean tight binding
# Settings: protein: recombinant; tags: His6-MBP; chain copies: 2; dsDNA, one strand shown
# Procedure, shortened: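 Amylose resin was used to capture complexes formed during 30 min at room temperature in Tris pH 7.5 buffer with NaCl and MgCl2 between 0.4 µM His6-MBP-tagged mouse FoxP3 or FoxP1 fragment lacking the N-terminus, expressed in E. coli, and 0.1 µM Klenow-filled double-stranded degenerate DNA library. After three washes, the DNA was released with proteinase K, barcoded by PCR and sequenced on Illumina. Binding is pooled-replicate reads-per-million enrichment, pull-down over input.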
row,Sequence,binding signal
1,GATGATTGTTCTCCCAGCTGATGAATTTTTATTCTCGAGTAAACAAATTTTCCTAATCTTTCTGTTCAAGCGCCATCTAC,0.391 RPM ratio (pull-down/input)
2,GATGATTGTTCTCCCAGCTGATGAATTTGAGCACTCGAGTAAACAAATTTTCCTAATCTTTCTGTTCAAGCGCCATCTAC,0.481 RPM ratio (pull-down/input)
3,GATGATTGTTCTCCCAGCTGATGAATTAGGCATCTCGAGTAAACAAATTTTCCTAATCTTTCTGTTCAAGCGCCATCTAC,6.82 RPM ratio (pull-down/input)
4,GATGATTGTTCTCCCAGCTGATGAATTTAAAGACTCGAGTAAACAAATTTTCCTAATCTTTCTGTTCAAGCGCCATCTAC,0.245 RPM ratio (pull-down/input)
5,GATGATTGTTCTCCCAGCTGATGAATTTCATACATCGAGTAAACAAATTTTCCTAATCTTTCTGTTCAAGCGCCATCTAC,0.449 RPM ratio (pull-down/input)
6,GATGATTGTTCTCCCAGCTGATGAATTATTCGCATCGAGTAAACAAATTTTCCTAATCTTTCTGTTCAAGCGCCATCTAC,1.12 RPM ratio (pull-down/input)
7,GATGATTGTTCTCCCAGCTGATGAATTTGGTGCCTCGAGTAAACAAATTTTCCTAATCTTTCTGTTCAAGCGCCATCTAC,1.91 RPM ratio (pull-down/input)
8,GATGATTGTTCTCCCAGCTGATGAATTGCGGACATCGAGTAAACAAATTTTCCTAATCTTTCTGTTCAAGCGCCATCTAC,0.781 RPM ratio (pull-down/input)
9,GATGATTGTTCTCCCAGCTGATGAATTGCTTAAATCGAGTAAACAAATTTTCCTAATCTTTCTGTTCAAGCGCCATCTAC,0.457 RPM ratio (pull-down/input)
10,GATGATTGTTCTCCCAGCTGATGAATTTACAACATCGAGTAAACAAATTTTCCTAATCTTTCTGTTCAAGCGCCATCTAC,1.26 RPM ratio (pull-down/input)
11,GATGATTGTTCTCCCAGCTGATGAATTATGCCACTCGAGTAAACAAATTTTCCTAATCTTTCTGTTCAAGCGCCATCTAC,6.25 RPM ratio (pull-down/input)
12,GATGATTGTTCTCCCAGCTGATGAATTTTCTTTGTCGAGTAAACAAATTTTCCTAATCTTTCTGTTCAAGCGCCATCTAC,1.15 RPM ratio (pull-down/input)
13,GATGATTGTTCTCCCAGCTGATGAATTACACATATCGAGTAAACAAATTTTCCTAATCTTTCTGTTCAAGCGCCATCTAC,0.87 RPM ratio (pull-down/input)
14,GATGATTGTTCTCCCAGCTGATGAATTTCGGCATTCGAGTAAACAAATTTTCCTAATCTTTCTGTTCAAGCGCCATCTAC,5.76 RPM ratio (pull-down/input)
15,GATGATTGTTCTCCCAGCTGATGAATTACCGTTATCGAGTAAACAAATTTTCCTAATCTTTCTGTTCAAGCGCCATCTAC,0.764 RPM ratio (pull-down/input)
16,GATGATTGTTCTCCCAGCTGATGAATTAAGCGCCTCGAGTAAACAAATTTTCCTAATCTTTCTGTTCAAGCGCCATCTAC,1.4 RPM ratio (pull-down/input)

row,Sequence,binding signal
1,GATGATTGTTCTCCCAGCTGATGAATTATATTTATCGAGTAAACAAATTTTCCTAATCTTTCTGTTCAAGCGCCATCTAC,5.59 RPM ratio (pull-down/input)
2,GATGATTGTTCTCCCAGCTGATGAATTGCGTGTGTCGAGTAAACAAATTTTCCTAATCTTTCTGTTCAAGCGCCATCTAC,2.22 RPM ratio (pull-down/input)
3,GATGATTGTTCTCCCAGCTGATGAATTCCGCTGTTCGAGTAAACAAATTTTCCTAATCTTTCTGTTCAAGCGCCATCTAC,1.28 RPM ratio (pull-down/input)
4,GATGATTGTTCTCCCAGCTGATGAATTAACAACTTCGAGTAAACAAATTTTCCTAATCTTTCTGTTCAAGCGCCATCTAC,0.722 RPM ratio (pull-down/input)
5,GATGATTGTTCTCCCAGCTGATGAATTATGTTAGTCGAGTAAACAAATTTTCCTAATCTTTCTGTTCAAGCGCCATCTAC,5.81 RPM ratio (pull-down/input)
6,GATGATTGTTCTCCCAGCTGATGAATTGCTGTTATCGAGTAAACAAATTTTCCTAATCTTTCTGTTCAAGCGCCATCTAC,2.06 RPM ratio (pull-down/input)
7,GATGATTGTTCTCCCAGCTGATGAATTCCTAACTTCGAGTAAACAAATTTTCCTAATCTTTCTGTTCAAGCGCCATCTAC,0.231 RPM ratio (pull-down/input)
8,GATGATTGTTCTCCCAGCTGATGAATTGTCTTCTTCGAGTAAACAAATTTTCCTAATCTTTCTGTTCAAGCGCCATCTAC,0.478 RPM ratio (pull-down/input)
9,GATGATTGTTCTCCCAGCTGATGAATTGTATACATCGAGTAAACAAATTTTCCTAATCTTTCTGTTCAAGCGCCATCTAC,5.87 RPM ratio (pull-down/input)
10,GATGATTGTTCTCCCAGCTGATGAATTGTATTTTTCGAGTAAACAAATTTTCCTAATCTTTCTGTTCAAGCGCCATCTAC,3.78 RPM ratio (pull-down/input)
11,GATGATTGTTCTCCCAGCTGATGAATTTATTTTATCGAGTAAACAAATTTTCCTAATCTTTCTGTTCAAGCGCCATCTAC,3.67 RPM ratio (pull-down/input)
12,GATGATTGTTCTCCCAGCTGATGAATTCTTGAATTCGAGTAAACAAATTTTCCTAATCTTTCTGTTCAAGCGCCATCTAC,0.493 RPM ratio (pull-down/input)
13,GATGATTGTTCTCCCAGCTGATGAATTTTCCGCATCGAGTAAACAAATTTTCCTAATCTTTCTGTTCAAGCGCCATCTAC,1.07 RPM ratio (pull-down/input)
14,GATGATTGTTCTCCCAGCTGATGAATTGCTTTTGTCGAGTAAACAAATTTTCCTAATCTTTCTGTTCAAGCGCCATCTAC,1.51 RPM ratio (pull-down/input)
15,GATGATTGTTCTCCCAGCTGATGAATTGTTAGATTCGAGTAAACAAATTTTCCTAATCTTTCTGTTCAAGCGCCATCTAC,0.635 RPM ratio (pull-down/input)
16,GATGATTGTTCTCCCAGCTGATGAATTTCCGCCGTCGAGTAAACAAATTTTCCTAATCTTTCTGTTCAAGCGCCATCTAC,0.555 RPM ratio (pull-down/input)
